The source of these data is paper PMC11062922 (Nature Chemical Biology, 2023).

Molecules are shown by their SMILES. Like-named read-outs stand apart in the source and are kept apart here.

The subject of one assay is PIK3CA. Set-up: species or system human, MV4-11 + K-562 + COLO205 + SK-N-BE2 + OVCAR-8. The following applies: read-out: apparent Kd, n = 1.
The subject of a further assay is PIK3CD. Set-up: species or system human, MV4-11 + K-562 + COLO205 + SK-N-BE2 + OVCAR-8. The following applies: read-out: apparent Kd, n = 1.
[1] abbreviates: compound concentrations:100 nM and 1000 nM (sheet 'Samples').
The mark [2] stands for this setting: compound concentrations: 100 nM and 1000 nM (sheet 'Samples'), CATDS: 1.

For `O=C(NCCNc1ccnc(Nc2ccc(F)cc2)n1)Nc1ccccc1F` [GSK1379880A], the potency estimated from few doses in the assay on PIK3CA (compound concentrations: 100 nM and 1000 nM (sheet 'Samples'), CATDS: 0.78372192939813501) was 233 nM. On to `O=C(NCCNc1ccnc(NCc2ccc(F)cc2)n1)c1cc2ccccc2s1` [GSK1379944A], for which, in the assay with PIK3CD (setting [1]), the potency estimated from few doses was 200 nM.

Take `CN(C)S(=O)(=O)c1cc(-c2ccc3nccc(-c4cccc(S(N)(=O)=O)c4)c3c2)cnc1N` [GSK1669921A]: the potency estimated from few doses was 23 nM with PIK3CA (compound concentrations: 100 nM and 1000 nM (sheet 'Samples'), CATDS: 0.37789009746554098); 9.62 nM in the assay on PIK3CD (compound concentrations: 100 nM and 1000 nM (sheet 'Samples'), CATDS: 0.59190161407117303). As for `CN(C)CCOc1ccc(-c2cc(-c3ccc(Cl)c(O)c3)c(-c3ccncc3)[nH]2)cc1.CN(C)CCOc1ccc(-c2cc(-c3ccc(Cl)c(O)c3)c(-c3ccncc3)[nH]2)cc1.Cl.Cl` [SB-684387-B], in the assay with PIK3CA (compound concentrations: 100 nM and 1000 nM (sheet 'Samples'), CATDS: 0.97128160740856295), the potency estimated from few doses was 16 nM. Regarding `COc1cccc(-n2ncc3c(N/N=C/c4cccc(F)c4)ncnc32)c1` [GW817394X], the potency estimated from few doses in the assay with PIK3CA (setting [2]) is 237 nM. Regarding `CCCCCc1nc2c(N)ncnc2n1CCCCC` [SKF-97255], the potency estimated from few doses in the assay with PIK3CD (setting [2]) was 152 nM.

Consider `Nc1ncnc2c1nc(-c1ccccc1)n2-c1ccccc1` [SKF-97293], for which the potency estimated from few doses in the assay with PIK3CA (setting [2]) was 284 nM. On to `O=C(O)C(F)(F)F.[2H]C([2H])(c1cccc(C(F)(F)F)c1C)n1c(SC)nn2c(=O)cc(N3CCOCC3)nc12` [GSK2363608B], for which the potency estimated from few doses in the assay with PIK3CD (setting [1]) is 146 nM.

`Nc1ncc(-c2ccc3nccc(-c4ccncc4)c3c2)cc1S(=O)(=O)N1CCCCC1` [GSK1693850A]: the potency estimated from few doses with PIK3CA (compound concentrations: 100 nM and 1000 nM (sheet 'Samples'), CATDS: 0.402374173970307) is 6.74 nM; in the assay with PIK3CD (compound concentrations: 100 nM and 1000 nM (sheet 'Samples'), CATDS: 0.491044301139066) it was 4.69 nM. On to `CC(C)c1ccc(O)cc1Nc1ccnc2ccc(C(F)(F)F)cc12` [GW482059X], for which the potency estimated from few doses was 239 nM in the assay on PIK3CA (compound concentrations: 100 nM and 1000 nM (sheet 'Samples'), CATDS: 0.44189081373448802); 139 nM in the assay with PIK3CD (compound concentrations: 100 nM and 1000 nM (sheet 'Samples'), CATDS: 0.57570605535332697). Consider `COc1ncc(-c2cc(-c3ncc(CN4C[C@@H](C)O[C@@H](C)C4)o3)c3cn[nH]c3c2)cc1NS(C)(=O)=O` [GSK2292767], for which the potency estimated from few doses was 9.18 nM in the assay with PIK3CA (compound concentrations: 100 nM and 1000 nM (sheet 'Samples'), CATDS: 0.29964038012822602); 0.614 nM with PIK3CD (compound concentrations: 100 nM and 1000 nM (sheet 'Samples'), CATDS: 0.86289624081171401). Turning to `Cl.O=S1CCN(Cc2ccc(-c3ccc4ncnc(Nc5ccc(OCc6ccccc6)c(Cl)c5)c4c3)o2)CC1` [GW583373A], in the assay on PIK3CA (setting [1]), the potency estimated from few doses was 213 nM. Consider `Cc1cccc(-c2nc(Nc3ccc4c(cnn4C)c3)c3ccccc3n2)n1` [GW876731X], for which the potency estimated from few doses in the assay with PIK3CD (setting [1]) was 158 nM. `CC(C)N1CCN(Cc2cnc(-c3cc(-c4cccc5[nH]ccc45)cc4[nH]ncc34)o2)CC1` [GSK2269557]: in the assay on PIK3CD (setting [2]), the potency estimated from few doses was 1.45 nM. In the case of `CCn1c(-c2ccncc2)nc2cnccc21` [SB-735216], the potency estimated from few doses in the assay on PIK3CD (compound concentrations: 100 nM and 1000 nM (sheet 'Samples'), CATDS: 0.88201100485399897) was 172 nM. Regarding `Cl.NC(=O)c1cccc(Nc2nccc(Nc3ccc(Oc4c(Cl)cccc4Cl)c(Cl)c3)n2)c1` [GW659009A], the potency estimated from few doses is 183 nM in the assay on PIK3CA (compound concentrations: 100 nM and 1000 nM (sheet 'Samples'), CATDS: 0.34504160600825701); 9.83 nM in the assay on PIK3CD (compound concentrations: 100 nM and 1000 nM (sheet 'Samples'), CATDS: 0.90760673272471903). Turning to `CN(C1=C(c2ccccc2)C(=O)NC1=O)c1ccccc1` [SB-334860], the potency estimated from few doses in the assay on PIK3CD (setting [1]) was 175 nM. For `Cc1nn2c(=O)cc(N3CCOCC3)nc2n1Cc1cccc(Cl)c1Cl` [GSK2342769A], in the assay with PIK3CD (setting [1]), the potency estimated from few doses is 87.6 nM. For `O=c1cc(N2CCOCC2)nc2n(Cc3ccc(F)c(Cl)c3)ccn12` [GSK2297099A], the potency estimated from few doses is 186 nM in the assay on PIK3CA (setting [1]) and 150 nM with PIK3CD (setting [1]).
